Assay outcomes from PubChem BioAssay.
Rows were chosen to be rich in hits. Some 0.9% of all compounds tested hit in one or more screens of this group.
PPARg SRC-3 ag: PPARgamma agonists recruiting SRC-3 coactivator, primary screen, biochemical; Peroxisome proliferator-activated receptor gamma (Homo sapiens), P37231; biochemical PPARgamma/SRC-3 coactivator recruitment assay; activation, % at 8 µM; 200,000 compounds, 0.26% hits; AID 731, 2007; in the data active means activation above about 23%
Target sequence (P37231 whole entry, looked up): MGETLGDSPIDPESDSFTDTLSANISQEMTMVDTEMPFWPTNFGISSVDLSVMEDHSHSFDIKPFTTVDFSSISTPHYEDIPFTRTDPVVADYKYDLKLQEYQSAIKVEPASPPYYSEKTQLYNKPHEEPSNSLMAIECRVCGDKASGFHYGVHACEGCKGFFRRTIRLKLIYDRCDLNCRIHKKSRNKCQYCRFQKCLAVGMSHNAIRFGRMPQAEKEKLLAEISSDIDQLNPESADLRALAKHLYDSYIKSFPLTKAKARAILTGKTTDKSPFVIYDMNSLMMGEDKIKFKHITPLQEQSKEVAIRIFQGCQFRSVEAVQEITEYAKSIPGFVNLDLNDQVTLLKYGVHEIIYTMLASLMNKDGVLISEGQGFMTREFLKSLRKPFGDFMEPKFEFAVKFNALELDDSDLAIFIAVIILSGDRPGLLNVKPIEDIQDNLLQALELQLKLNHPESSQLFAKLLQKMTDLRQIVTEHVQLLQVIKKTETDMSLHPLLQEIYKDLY
PPARg SRC-2 ag: agonists of PPARg-SRC-2 recruitment, primary screen, biochemical, HTS; Peroxisome proliferator-activated receptor gamma (Homo sapiens), P37231; PPARgamma LBD-SRC-2 recruitment; activation, % at 8 µM; 200,000 compounds, 0.34% hits; in the data active means activation above about 22%
SRC3 TRFRET art: TR-FRET detection interference compounds, artefact control for PPARgamma SRC-3 recruitment agonists, biochemical, TR-FRET ratio; 99,000 compounds, 0.39% hits; AID 1048, 2008; TR-FRET ratio at 8 µM; TR-FRET artefact counter-screen, PPARgamma/SRC-3 format; stronger effect = higher value
PPARg SRC1 recr: PPARgamma agonists recruiting SRC-1 coactivator, primary screen, biochemical. Peroxisome proliferator-activated receptor gamma (Homo sapiens), P37231. 200,000 compounds, 0.41% hits. activation, % at 8 µM. PPARgamma-SRC-1 coactivator recruitment biochemical assay; in the data active means activation above about 19%
SRC2 TRFRET art: TR-FRET signal artefacts, primary screen, artefact control for PPARgamma SRC-2 agonist project, biochemical; 200,000 compounds, 0.4% hits; TR-FRET ratio at 8 µM; TR-FRET artefact counter-screen; stronger effect = higher value
SRC1 TRFRET art: TR-FRET detection interference compounds, primary screen, artefact control for PPARgamma SRC-1 recruitment agonists, biochemical, TR-FRET emission ratio. TR-FRET detection artefact counter-screen; stronger effect = higher value. TR-FRET ratio at 8 µM. 99,000 compounds, 0.34% hits; in the data active means TR-FRET ratio above about 2300
Large screens that a line does not name were inactive. Unless noted, no stated cut-off is given here; in the data, active means TR-FRET ratio above about 2000; inactive means the rest.

Cn1c2ccccc2c2cc(C(=O)OCC(=O)N3CC(=O)Nc4ccccc43)sc21	SRC2 TRFRET art 2536 (no result: SRC3 TRFRET art, SRC1 TRFRET art)
CS(=O)(=O)c1ccc(C(=O)Nc2ccc(N3CCCCC3)cc2)c(Cl)c1	none
CC(=O)Nc1ccccc1C(=O)N1CCN(Cc2ccccc2)CC1	none
COc1ccc(CSc2nnc(Cc3sc(-c4ccccc4)nc3-c3ccccc3)o2)cc1	SRC2 TRFRET art 3227 (no result: SRC3 TRFRET art, SRC1 TRFRET art)
O=C(NCc1ccc2c(c1)OCO2)Nc1ccc2nsnc2c1	PPARg SRC-2 ag 67, SRC2 TRFRET art 2378
COc1ccc(Nc2nc(S(=O)(=O)c3ccc(C)cc3)c(Cl)s2)cc1	PPARg SRC-3 ag 23
COC(=O)c1cccc(NC(=O)/C=C/c2ccc([N+](=O)[O-])cc2)c1	SRC3 TRFRET art 2126
COc1ccc(NC(=O)COC(=O)c2ccc(F)cc2F)cc1	SRC2 TRFRET art 1971
COc1cccc(CC2(CO)CCN(CC3=CC[C@H]4C[C@@H]3C4(C)C)CC2)c1	none
O=C(Nc1ccc(N2CCOCC2)cc1)Nc1ccc2nsnc2c1	SRC1 TRFRET art 2437
COc1cccc(NC(=O)CN2C(=O)NC(C)(CC(C)C)C2=O)c1 (stereo not drawn)	none
COc1ccc(NC(=O)c2oc3cc(C)c(C)cc3c2C)c(OC)c1	none (no result: SRC3 TRFRET art, SRC1 TRFRET art)
Fc1ccc2nc(N3CCOCC3)sc2c1	none
Cc1cc(C(=O)N/N=C/c2cn[nH]c2-c2ccccc2)cs1	PPARg SRC-2 ag 25
COc1cccc(-c2ccc(C#N)c(SCC(=O)NCc3ccco3)n2)c1	SRC2 TRFRET art 1980
Cc1c(C(=O)OCC(=O)c2ccc3c(c2)OCCO3)oc2ccccc12	SRC2 TRFRET art 2066 (no result: SRC3 TRFRET art, SRC1 TRFRET art)
COc1cc(NC(=O)c2ccc(Cl)cc2Cl)ccc1-c1cc2ccccc2oc1=O	SRC2 TRFRET art 2335 (no result: SRC3 TRFRET art, SRC1 TRFRET art)
CCC(CC)C(=O)OCC(=O)Nc1cc(OC)c([N+](=O)[O-])cc1C	none
N#Cc1ccccc1Sc1ccccc1C(=O)OCC(N)=O	none
COc1cccc(N(CC(=O)NCC2CCCO2)C(=O)CCC(=O)Nc2nccs2)c1 (stereo not drawn)	none
CCCC(=O)N1N=C(c2ccccc2)CC1c1cn(C)c2ccccc12 (stereo not drawn)	none
O=C(CSc1nc(C2CC2)nc2ccccc12)N1c2ccccc2Sc2ccc(C(F)(F)F)cc21	SRC2 TRFRET art 1994 (no result: SRC3 TRFRET art, SRC1 TRFRET art)
COC(=O)c1c(NC(NC(=O)c2ccccc2)(C(F)(F)F)C(F)(F)F)sc2c1CCN(C)C2	SRC2 TRFRET art 1983
CCOC(=O)Cc1csc(NC(=O)c2csc(C)c2)n1	none (no result: SRC3 TRFRET art, SRC1 TRFRET art)
CS(=O)(=O)c1ccccc1-c1nnc(-c2ccc(Cl)cc2)o1	none
O=C(CSc1nc2ccccc2o1)Nc1nc2ccccc2s1	none (no result: SRC3 TRFRET art, SRC1 TRFRET art)
COc1ccc(-n2nc(C(=O)NCC(=O)Nc3ccccn3)c3ccccc3c2=O)cc1Cl	PPARg SRC1 recr 23 (no result: SRC3 TRFRET art, SRC1 TRFRET art)
Cc1ccc(NS(=O)(=O)c2ccc(OCC(=O)NCc3cccnc3)cc2)cc1	PPARg SRC-2 ag 27
COc1ccc(-c2c3c([nH]c(=S)c2C#N)CCC3)cc1	PPARg SRC-3 ag 108, PPARg SRC-2 ag 86, PPARg SRC1 recr 64, SRC2 TRFRET art 4167 (no result: SRC3 TRFRET art, SRC1 TRFRET art)
Nc1nc2ccc(N3CCOCC3)cc2s1	PPARg SRC1 recr 25 (no result: SRC3 TRFRET art, SRC1 TRFRET art)
Cc1cccc(NC(=O)C2CCN(S(=O)(=O)c3c(C)[nH]c(=O)[nH]c3=O)CC2)c1	SRC2 TRFRET art 1997
CC(C)C(C)(C#N)NC(=O)CSc1nc2scc(-c3ccc(F)cc3)c2c(=O)n1Cc1ccccc1 (stereo not drawn)	SRC3 TRFRET art 2793, SRC2 TRFRET art 2522, SRC1 TRFRET art 2769
COc1ccc(OCC(=O)NNC(=O)CCc2ccccc2)cc1	none
CN1CCc2c(sc3c2C(=O)NC(c2ccc(-c4cccc(Cl)c4)o2)N3)C1 (stereo not drawn)	SRC1 TRFRET art 2385
COc1cc(/C=C/C(=O)O)cc2c1OCCO2	none
CC(C)(C)C1CCc2c(sc(NC(=O)CSc3nnc(-c4ccccc4)o3)c2C#N)C1 (stereo not drawn)	SRC2 TRFRET art 1982
Cc1c(O)c(CN2CCCC2)cc2c1oc(=O)c1ccccc12	none (no result: SRC3 TRFRET art, SRC1 TRFRET art)
CC(=O)c1sc(NC(=O)c2ccc(C(C)(C)C)cc2)nc1C	SRC3 TRFRET art 2151, SRC2 TRFRET art 1990
COC(=O)c1cccc(NC(=O)/C=C/c2cccc([N+](=O)[O-])c2)c1	none (no result: SRC3 TRFRET art, SRC1 TRFRET art)
Cc1cc(C(=O)OCC(=O)c2ccc3c(c2)OCCO3)c(C)o1	none (no result: SRC3 TRFRET art, SRC1 TRFRET art)
COc1cc(-c2nc3ccccn3c2/N=C/c2cccc(OC)c2O)ccc1O	SRC2 TRFRET art 2175
CC(C)CCN1CCN(Cc2ccc(Oc3ncccn3)cc2)CC1CCO (stereo not drawn)	none
COc1ccc2oc(C(=O)CCC(=O)O)c(N)c2c1	none (no result: SRC3 TRFRET art, SRC1 TRFRET art)
Clc1ccc(-c2ccc(-c3nn4c(-c5ccco5)nnc4s3)o2)cc1	none (no result: SRC3 TRFRET art, SRC1 TRFRET art)
CC1(C)Cc2c(C#N)c(SCC(=O)c3ccccc3)nc(N3CCOCC3)c2CS1	SRC2 TRFRET art 2038 (no result: SRC3 TRFRET art, SRC1 TRFRET art)
COc1ccc2cc(Br)ccc2c1CC(=O)NC(C)(C)C	SRC2 TRFRET art 2017
O=C(N1CCCCC1)N1CCN(S(=O)(=O)c2ccc(Cl)cc2)CC1	none
N#Cc1c2c(c(-c3ccccc3Cl)[nH]c1=S)CCCC2	PPARg SRC-2 ag 44, SRC3 TRFRET art 2745, PPARg SRC1 recr 40, SRC2 TRFRET art 2762, SRC1 TRFRET art 3189
Cc1ccc(S(=O)(=O)NC(=O)COc2ccccc2)cc1	PPARg SRC1 recr 21
COc1ccccc1C(=O)NNC(=S)NC(=O)c1ccco1	none
Cc1ccnc(SCC(=O)c2cc3ccccc3o2)n1	none
CC(C)C(C)(C#N)NC(=O)CSc1nnc(-c2ccncc2)n1Cc1ccccc1 (stereo not drawn)	none (no result: SRC3 TRFRET art, SRC1 TRFRET art)
CCCCOC(=O)N/N=C/C=C/c1ccccc1	SRC1 TRFRET art 2344
COC(=O)c1sccc1NC(=S)N1CCN(c2cc(C)ccc2C)CC1	none
Cc1cc(=O)[nH]c(SCC(=O)Nc2ccc(S(=O)(=O)N3CCCCC3)cc2)n1	none (no result: SRC3 TRFRET art, SRC1 TRFRET art)
COc1cc(/C=N/Nc2nc3ccccc3[nH]2)ccc1O	none
CCOc1ccccc1NC(=O)Cn1c(=O)n(-c2ccccc2)c(=O)c2oc3ccccc3c21	none
COc1cc(NC(C)=O)ccc1-c1cc2ccccc2oc1=O	none
NNC1=N[C@H]2CS(=O)(=O)C[C@H]2S1	none
Cc1ccccc1NC(=S)N(CCN1CCCCC1)Cc1ccco1	SRC2 TRFRET art 2001
COc1cccc(C(=O)NCc2ccc3c(c2)cc(C)n3C)c1	SRC3 TRFRET art 2355, SRC2 TRFRET art 2069, SRC1 TRFRET art 2604
O=C(c1cc(COc2ccc(F)cc2Cl)on1)N1CCCC(OCc2cccnc2)C1 (stereo not drawn)	PPARg SRC-2 ag 40, SRC2 TRFRET art 2120
